Inconclusive results are not listed. Entries that show only a call come without a potency. Calls of active or inactive are those of the source. The call rests on the fitted dose curve; in most records, active means well fitted curve in the direction sought with a large enough effect; inconclusive means small, poorly fitted or top-dose-only effect, or another doubt; inactive means no such curve, though single readings can be large; an effect the other way counts as inactive or inconclusive.
Assays:
[1] = qHTS to identify inhibitors of the type 1 interferon - major histocompatibility complex class I in skeletal muscle: primary screen against the NCATS LOPAC collection (AID 1347405);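 further: human myoblasts with HiBiT tag on endogenous HLA-B stimulated by IFN-beta; lytic HiBiT luminescence reporting HLA-B protein level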; further: potency means the concentration at half of the fitted maximal effect
Procedure, shortened: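 HLA-B HiBiT myoblasts, IFN-b 4 ng/ml, dexamethasone-free medium; compounds 7-pt 1:4.3 titration, top 46 uM final; 24 h at 37 C; Nano-Glo HiBiT lytic reagent, 10 min RT, luminescence.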

[2] = qHTS for inhibitors of adenylyl cyclases using a fission yeast platform: a pilot screen against the NCATS LOPAC library (AID 1347410)
Procedure, shortened: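 S. pombe CHP2027 (AC9-GNAS-PDE4D2) carrying a PKA-repressed fbp1-GFP reporter was exposed to LOPAC compounds (final up to 57 µM) for 18 h at 30C in the dark, in EMM with histidine, lysine and uracil; GFP gain-of-signal read by laser scanning cytometry.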

[3] = Validation qHTS assay for inhibitors of Activation Induced Cytidine Deaminase (AID): UDG Counterscreen signal (AID 1347427)
Procedure, shortened: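 Fluorescence at 560 nm excitation, 665 nm emission reports UDG signal after 250 mM NaOH (2x) addition and 30 min. Enzymes (AID 1 uM, UDG 2 U/mL, at 4/3x) preincubated 10 min with compound, then 4 h with 4x 250 nM DJC20/DJC23 substrate at room temperature.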

[4] = 10-beta competent E. coli microbial cell viability qHTS against the NCATS CANVASS Library (AID 1347376)
Procedure, shortened: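 Luminescence from BacTiter-Glo ATP detection served as the viability read-out; bacteria (0.2 OD) had been incubated overnight at 37C with pin-transferred compounds at 11 concentrations.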

[5] = qHTS for H2AX Agonists against the NCATS CANVASS Library (AID 1347378)
Procedure, shortened: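 CHO-K1 cells were plated overnight at 37C, then exposed to compounds (concentration series, 0.76% DMSO final) for 3 hr at 37C. Lysates received Eu-cryptate anti-pH2AX (S139) and d2 anti-H2AX antibodies; after 24 hr at room temperature, TR-FRET 665/620 nm ratio was read.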

[6] = qHTS for Inflammasome Signaling Inhibitors: IL-1-beta AlphaLISA screen against the NCATS CANVASS Library (AID 1347379); conditions: THP-1 LPS/ATP, IL-1B AlphaLISA secretion, 16 h; at 57.5 µM (top of the series) unless noted;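 further: human THP-1 cells primed with LPS then triggered with ATP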
Procedure, shortened: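 THP-1, 1 hr compound pre-incubation, then LPS 250 ng/mL + ATP 1.25 mM (final); 16 hr total with compound; IL-1B AlphaLISA, ex 680/em 615 nm; 11-point qHTS, up to 57.5 uM final.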

[7] = qHTS for Antimalaria activity screened against the NCATS CANVASS Library (AID 1347380);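 further: Plasmodium falciparum strain Dd2 asexual parasites grown in red blood cells; nearly all actives have a fitted effect of over 40% in size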
Procedure, shortened: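 SYBR Green fluorescence (ex 485, em 535 nm) read after saponin/Triton lysis and 18 h further incubation; Dd2 asexual blood-stage parasites, 72 h compound exposure, 11-pt concentration series, 2.5% hematocrit, 0.3% parasitemia.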

[8] = Inflammasome Signaling qHTS Counterscreen: IL-1-beta AlphaLISA counterscreen against the NCATS CANVASS Library (AID 1347381);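 further: cell-free check with purified IL-1β in medium and no THP-1 cells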
Procedure, shortened: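 Here, no cellular stimulation occurs; compounds in an 11-point series meet 4 pg purified IL-1-beta directly. Bead-based AlphaLISA detection follows (1 h acceptor/antibody, then 30 min donor, dark, room temperature), with excitation at 680 nm.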

[9] = Cytotoxicity qHTS for assessment of Hepg2 cells membrane integrity screened against the NCATS CANVASS Library (AID 1347387)
Procedure, shortened: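 LDH release read by fluorescence (560 nm ex/590 nm em) after CytoTox-ONE addition and 10 min RT; signal tracks lysed cells. HepG2, 2000 cells/well, plated overnight; compound 5 hr, 37C, 5% CO2, final 0.59 nM - 46 uM, 11 points.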

[10] = qHTS for Activators of p53 Stress Response Pathway screened against the NCATS CANVASS Library (AID 1347388)
Procedure, shortened: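 p53RE-bla HCT-116 cells (4000/well) were plated 5 h at 37C, exposed to compounds for 16 h at 37C over an 11-point concentration series, then loaded with CCF4 for 2 h at room temperature; 460/530 nm emission ratio read.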

[11] = qHTS assay for small molecule disruptors of mitochondrial membrane potential screened against the NCATS CANVASS Library (AID 1347389); further: nearly all actives have a fitted effect of over 60% in size
Procedure, shortened: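 Red/green fluorescence ratio read-out: J-aggregates ex 540/em 590 nm, monomers ex 490/em 535 nm. HepG2, 1 hr compound treatment, then 30 min Mito-MPS dye at 37C. 11-pt qHTS concentration series.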

[12] = Secretion counterscreen for inhibitors of the SERCaMP assay screened against the NCATS CANVASS Library (AID 1347390);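 further: light from luciferase secreted into medium read as a measure of general secretion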
Procedure, shortened: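 SH-SY5Y cells expressing constitutively secreted GLuc, 1000 cells/well, attached 4 h at 37C, then exposed to compounds (0.001 - 77 uM, 11-pnt series) for 20 h. Coelenterazine added; luminescence read to flag secretory-pathway interferers.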

[13] = qHTS for activators of Nrf2/ARE signaling pathway screened against the NCATS CANVASS Library (AID 1347391); further: nearly all actives have a fitted effect of over 60% in size
Procedure, shortened: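 HepG2 ARE-bla; cpd 11-pt qHTS, 16 h 37C/5% CO2; CCF4 substrate 2 h RT; read ex 405 / em 460 + 530 nm. Viability by CellTiter-Glo luminescence, 30 min RT.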

[14] = qHTS for activators of dead-cell proteases activity screened against the NCATS CANVASS Library (AID 1347392);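 further: luminescence from protease leaking out of membrane-damaged cells cleaving impermeant substrate; rising signal means more cytotoxicity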
Procedure, shortened: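 Cytotoxicity in HepG2 cells was assessed by released protease cleaving AAF-aminoluciferin, with luminescence as signal. Exposure lasted 5 h at 37C across an 11-point series.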

[15] = Vero-766 cells viability qHTS against the NCATS CANVASS Library: Counterscreen for Zika virus inhibition assay (AID 1347394); further: nearly all actives have a fitted effect of over 60% in size
Procedure, shortened: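 Uninfected Vero 766 (African green monkey) cells, 1000/well, attached overnight, then exposed 72 h at 37C to compounds (11-point qHTS). Viability read by CellTiter-Glo luminescence; media-only wells served as 100% inhibition.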

[16] = qHTS for inhibitors of Wild type Zika virus screened against the NCATS CANVASS Library (AID 1347396);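 further: ATP luminescence of surviving cells so rescue from viral cell killing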
Procedure, shortened: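 Using ATP-based luminescence (CellTiter Glo), this screen scores rescue of Vero 766 cells from wild-type Zika killing at 72 h post-infection. Compounds are tested in a concentration series.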

[17] = Viability qHTS for inhibitors of the SERCaMP assay screened against the NCATS CANVASS Library (AID 1347400); further: nearly all actives have a fitted effect of over 70% in size
Procedure, shortened: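 CellTiter-Glo luminescence readout after 48 h compound exposure (11-pnt qHTS series) of SH-SY5Y-GLuc SERCaMP MJH297 cells seeded at 1000 cells/well; bortezomib positive control.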

[18] = qHTS for inhibitors of ER calcium dysfunction: SERCaMP assay screened against the NCATS CANVASS Library (AID 1347393);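 further: lower secreted reporter signal means inhibitor of ER calcium depletion; nearly all actives have a fitted effect of over 40% in size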
Procedure, shortened: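 qHTS in SH-SY5Y reporter cells: 16 h compound pretreatment, 4 h thapsigargin, then secreted Gaussia luciferase measured by luminescence.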

[19] = Redox Reaction Profiling qHTS: Assay Interference Panel against the NCATS CANVASS Library (AID 1347401)
Procedure, shortened: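 Quantitative HTS over an 11-point series was run in HEPES pH 7.3 with 50 mM NaCl, 200 uM DTT and 5 uM resazurin. Initial and 15-min resorufin fluorescence readings were taken.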

[20] = qHTS to identify inhibitors of the type 1 interferon - major histocompatibility complex class I in skeletal muscle: primary screen against the NCATS Mechanism Interrogation Plate v5.0 (MIPE) Libary (AID 1347411); further: nearly all actives have a fitted effect of over 65% in size
Procedure, shortened: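 HLA-B HiBit myoblasts, dexamethasone-free medium + 4 ng/ml IFN-b, 24 h compound, 11-pt 1:3 from 46 uM final. Readout: Nano-Glo HiBiT lytic luminescence after 10 min lysis, RT.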

Cc1cccc(C(=O)NCN2CCN(c3ccccc3C#N)CC2)c1
Potency [1]: inactive | outcome [2]: inactive | Potency [3]: inactive

N#Cc1cc2nc(O)c(O)nc2cc1[N+](=O)[O-]
Potency [1]: inactive | outcome [2]: inactive | Potency [3]: inactive

Nc1ccc(-c2ccc3ccccc3n2)cc1
Potency [1]: inactive | outcome [2]: inactive

Nc1ccc(N2C(=O)c3ccccc3C2=O)c(Cl)c1
Potency [1]: inactive | outcome [2]: inactive | Potency [3]: inactive

N[C@@H](Cc1c[nH]c2ccccc12)C(=O)O
Potency [1]: inactive | outcome [2]: inactive | Potency [3]: inactive

NCC(O)(CS(=O)(=O)O)c1ccc(Cl)cc1 (stereo unspecified)
Potency [1]: inactive | outcome [2]: inactive | Potency [3]: inactive

O[Si](CCCN1CCCCC1)(c1ccc(F)cc1)C1CCCCC1 (stereo unspecified)
Potency [1]: inactive | outcome [2]: inactive | Potency [3]: inactive

Cn1cc(C(F)(F)F)nc1-c1ccc(OCC(O)CNCCOc2ccc(O)c(C(N)=O)c2)cc1 (stereo unspecified)
Potency [1]: inactive | outcome [2]: inactive | Potency [3]: inactive

CCCCCC(O)CCCC(=O)O (stereo unspecified)
Potency [1]: inactive | outcome [2]: inactive | Potency [3]: inactive

CC(=O)NCCc1c[nH]c2ccc(O)cc12
outcome [4]: inactive | outcome [5]: inactive | outcome [6]: inactive | outcome [7]: inactive | outcome [8]: inactive | outcome [9]: inactive | outcome [10]: inactive | outcome [11]: inactive | outcome [12]: inactive | outcome [13]: inactive | outcome [14]: inactive | outcome [15]: inactive | outcome [16]: inactive | outcome [17]: inactive | Potency [1]: inactive | outcome [2]: inactive | Potency [3]: inactive

O=c1ccn([C@@H]2O[C@H](COP(=O)(O)OP(=O)(O)O)[C@@H](O)[C@H]2O)c(=O)[nH]1
Potency [1]: inactive | outcome [2]: inactive | Potency [3]: inactive

CN[C@H](CC(=O)O)C(=O)O
Potency [1]: inactive | outcome [2]: inactive | Potency [3]: inactive

Oc1cc(O)c2c(c1)O[C@H](c1ccc(O)c(O)c1)[C@@H](O)C2
Potency [1]: inactive | outcome [2]: inactive | Potency [3]: inactive

Nn1nnc2ccccc21
Potency [1]: inactive | outcome [2]: inactive | Potency [3]: inactive

CC(C)NC[C@H](O)COc1ccc(CC(N)=O)cc1
Potency [1]: inactive | outcome [2]: inactive | Potency [3]: inactive

NC(=O)CNCCC(c1ccccc1)c1ccccc1
Potency [1]: inactive | outcome [2]: inactive | Potency [3]: inactive

CCOC(=O)C12CC1/C(=N/O)c1ccccc1O2 (stereo unspecified)
Potency [1]: inactive | outcome [2]: inactive | Potency [3]: inactive

COc1ccccc1N1CCN(CCCNc2c(C)c(=O)n(C)c(=O)n2C)CC1
Potency [1]: inactive | outcome [2]: inactive | Potency [3]: inactive

CCCCCC[C@@H]([C@@H](C)O)n1cnc2c(N)ncnc21
Potency [1]: inactive | outcome [2]: inactive | Potency [3]: inactive

O=C(O)Cc1c[nH]c2ccc(O)cc12
outcome [4]: inactive | outcome [5]: inactive | outcome [6]: inactive [at 114 µM] | outcome [8]: inactive | outcome [9]: inactive | outcome [10]: inactive | outcome [11]: inactive | outcome [12]: inactive | outcome [13]: inactive | outcome [14]: inactive | outcome [18]: inactive | outcome [15]: inactive | outcome [16]: inactive | outcome [17]: inactive | outcome [19]: inactive | Potency [1]: inactive | outcome [2]: inactive | Potency [3]: inactive

Nc1ncnc2c1ncn2C1CCCC1
Potency [1]: inactive | outcome [2]: inactive | Potency [3]: inactive

N[C@H](C(=O)O)[C@H]1C[C@@H]1C(=O)O
Potency [1]: inactive | outcome [2]: inactive | Potency [3]: inactive

CC1=C(/C=C/C(C)=C/C=C/C(C)=C\C(=O)O)C(C)(C)CCC1
Potency [1]: inactive | outcome [2]: inactive | outcome [20]: inactive | Potency [3]: inactive

COc1cccc(OC)c1OCCNCC1CSc2ccccc2O1 (stereo unspecified)
Potency [1]: inactive | outcome [2]: inactive | Potency [3]: inactive

CC[C@H](NC(=O)c1c(C)c(-c2ccccc2)nc2ccccc12)c1ccccc1
Potency [1]: inactive | outcome [2]: inactive | Potency [3]: inactive

Nc1ccc(-c2nc3ccc(-c4nc5ccc(N)cc5[nH]4)cc3[nH]2)cc1
Potency [1]: inactive | outcome [2]: inactive

CC(C)[C@@H]1CC[C@@H](C)C[C@@H]1P(=O)(c1ccccc1)c1ccccc1
Potency [1]: inactive | outcome [2]: inactive | Potency [3]: inactive

CCCN(CCc1ccccc1)C1CCc2c(O)cccc2C1 (stereo unspecified)
Potency [1]: inactive | outcome [2]: inactive | Potency [3]: inactive

CC(C)NCC(O)COc1ccc(CC(N)=O)cc1 (stereo unspecified)
Potency [1]: inactive | outcome [2]: inactive | Potency [3]: inactive

COc1ccc(NC(=O)c2ccc(-c3ccc(-c4noc(C)n4)cc3C)cc2)cc1N1CCN(C)CC1
Potency [1]: 25.1 µM (active) | outcome [2]: inactive | Potency [3]: inactive

NCCC1CCCC(CCN)N1 (stereo unspecified)
Potency [1]: inactive | outcome [2]: inactive | Potency [3]: inactive

COc1ccc2c(c1)c(CC(=O)O)c(C)n2C(=O)c1ccccc1
Potency [1]: inactive | outcome [2]: inactive | Potency [3]: inactive

O=C(O)/C=C/c1ccc(O)c(O)c1
Potency [1]: inactive | outcome [2]: inactive | Potency [3]: inactive

O=c1cc(O)cc(/C=C/c2ccc(O)c(O)c2)o1
Potency [1]: inactive | outcome [2]: inactive

Cc1cccc(C2CN(C)CCc3c2cc(O)c(O)c3Cl)c1 (stereo unspecified)
Potency [1]: inactive | outcome [2]: inactive | Potency [3]: inactive

CC1CNCCN1S(=O)(=O)c1cccc2cnccc12 (stereo unspecified)
Potency [1]: inactive | outcome [2]: inactive | Potency [3]: inactive

N[C@@H](CCC(=O)N[C@H](CSN=O)C(=O)NCC(=O)O)C(=O)O
Potency [1]: inactive | outcome [2]: inactive | Potency [3]: inactive

CC(=O)O[C@H]1Cc2ccccc2N(C(N)=O)c2ccccc21
Potency [1]: inactive | outcome [2]: inactive | Potency [3]: inactive
